# Assay results from PubChem BioAssay (NCI).
# Compounds without any hit were thinned out: in the full panel of roughly 83,000, 20% have a hit.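 Values shown are percent growth following 48 h exposure of cells in 96-well plates to a single concentration of compound; below 10 was considered active.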 Activity calls are given as the source filed them.
# System: HL-60(TB) leukemia
# Assay: NCI-60 one-dose screen, 48 h (100 = growth as untreated, 0 = no growth, -100 = all killed)
# Conditions: 10 µM unless noted
row,SMILES,growth
1,Cn1cc(-c2cc(N)n3nc(-c4cn(C)c5ccccc45)cc3n2)c2cc(Cl)ccc21,-26% (active)
2,CCN(CC)CCOc1ccc(Nc2ncc3cc(-c4ccc(O)c(C#N)c4)c(=O)n(C)c3n2)cc1,87.6% (inactive)
3,O=C(c1ccc(Cl)cc1)C1[C@H](c2ccc(Br)cc2)[C@@H](c2ccccc2)NC12C(=O)Nc1ccccc12 (stereo not given in full),-32% (active)
4,CN1C(=O)/C(=C/c2ccco2)S/C1=N/c1nccs1,102% (inactive)
5,CC(=O)Oc1ccccc1C(=O)[Se]C(=NC1CCCCC1)NC1CCCCC1,-17.5% (active)
6,COC(=O)c1cc(C(=O)C(Br)Br)n2c1ccc1c3ccccc3ccc12,76.2% (inactive)
7,Fc1ccc(/C=C/c2nc3ccccc3n3c(-c4ccc(Cl)cc4)nnc23)cc1,3.61% (active)
8,N#Cc1c(-c2cccc(Cl)c2Cl)cc(-c2ccc3ccccc3c2)[nH]c1=O,83.8% (inactive)
9,CC12CC[C@@H]3[C@]4(C)COC(c5c(F)cccc5F)O[C@@H]4CC[C@@]3(C)[C@@H]1CC(C1=CCOC1=O)O2 (stereo not given in full),60.3% (inactive)
10,O=c1c2ccccc2nc(COc2ccccc2)n1/N=C/c1ccc(F)cc1,94.8% (inactive)
11,O=C1CC(Sc2n[nH]c(-c3ccncc3)n2)C(=O)N1c1ccc(Br)cc1 (stereo not given),101% (inactive)
12,COc1ccc(NC(=O)Cn2c(/C=C/c3cccc(Br)c3)nc3ccccc3c2=O)cc1,92.9% (inactive)
13,COc1cc2c3c(n(CCCNCCO)c(=O)c2cc1OC)-c1nc2c(cc1C3=O)OCO2,38.3% (inactive)
14,N#Cc1ccc(C(=O)NNC(=O)CSc2nc3sc4c(c3c(=O)n2-c2ccc(Cl)cc2)CCCC4)cc1,67.2% (inactive)
15,Cc1noc2c(Cc3ccccc3)nn(CC(=O)N/N=C/c3ccc(Cl)cc3)c(=O)c12,103% (inactive)
16,COCOc1cc2c(=O)c(C)c(C(=O)N[C@@H](Cc3ccccc3)C(O)C(=O)NCc3ccccc3)oc2cc1OC (stereo not given in full),99.2% (inactive)
17,CC(C)CCSc1nc(NC2CC2)c(C#N)c(-c2ccc(C(C)C)cc2)n1,80.4% (inactive)
18,COc1ccc(C2c3sc4ccc(C)cc4c3Oc3nc[nH]c(=O)c32)cc1 (stereo not given),85.2% (inactive)

row,SMILES,growth
1,COc1ccc2[nH]c(=O)c(CSc3ccccc3Nc3nccc(-c4ccc(C(F)(F)F)cc4)n3)cc2c1,1.94% (active)
2,COc1cc(OC)c2c3nc4cc(C)c(C)cc4nc3n(CCN(C)C)c2c1,52.9% (inactive)
3,COc1cc(NC(=O)CSc2nnc(-c3ccc4nc(-c5ccc(Cl)cc5)[nH]c4c3)o2)cc(OC)c1OC,56.6% (inactive)
4,Cc1cc2nc3c4ccccc4n(CCNCCN(C)C)c3nc2cc1C,-0.721% (active)
5,CC(Nc1ncnc2ccc(-c3ccc4oc(N)nc4c3)cc12)c1ccccc1 (stereo not given),-71.4% (active)
6,O=C(c1ccc(O)cc1)C1[C@H](c2ccc(Br)cc2)[C@@H](c2ccccc2)NC12C(=O)Nc1ccccc12 (stereo not given in full),50.5% (inactive)
7,O=C(CNc1nc(-c2ccccc2)cs1)Nc1cccc(Cl)c1,-2.63% (active)
8,Cn1cc(-c2cc3nc(-c4cn(C)c5ncc(Br)cc45)cc(N)n3n2)c2cc(F)ccc21,1.38% (active)
9,Nc1nnc(-c2c[nH]c3ccc(Br)cc23)c(-c2c[nH]c3ncc(Br)cc23)n1,23.1% (inactive)
10,CC(=O)OC[C@@]1(C)C2CC[C@]3(C)C(CC=C4C5CC(C)(C)CC[C@]5(C(=O)Nc5ccc(F)cc5)CC[C@]43C)[C@@]2(C)C[C@@H](OC(C)=O)[C@@H]1OC(C)=O (stereo not given in full),27.9% (inactive)
11,COc1cc(/C=C2\C(=N)N=C(SCc3nc4ccccc4[nH]3)NC2=O)ccc1O,83.7% (inactive)
12,O=Cc1cncc(-c2ccc3ncnc(N4CCc5cc(F)c(Cl)cc54)c3c2)c1,44.3% (inactive)
13,Cc1noc2c(Cc3ccccc3)nn(CC(=O)N/N=C/c3ccc(Br)cc3)c(=O)c12,100% (inactive)
14,O=c1onc(-c2cc3ccccc3nc2Cl)n1-c1cccc2ccccc12,33.5% (inactive)
15,COc1ccc(/C(CSc2nnc(-c3c[nH]c4ccccc34)n2-c2ccccc2)=N/O)cc1,3.87% (active)
16,C#C[C@]1(O)CC[C@H]2[C@@H]3CC=C4c5sc(-c6ccc([N+](=O)[O-])cc6)nc5CC[C@]4(C)[C@H]3CC[C@@]21C,23.7% (inactive)
17,CCC1(OC(=O)c2ccccc2SSCCOC(=O)CCCCC2SCC3NC(=O)NC32)C(=O)OCc2c1cc1n(c2=O)Cc2cc3ccccc3nc2-1 (stereo not given),76.7% (inactive)
